# This is a sample that favours compounds with a hit; in the whole collection about 2.4% have one here.
# M1 ag parental: M1 agonist counterscreen hit in parental CHO-K1 cells; Fluo-8 calcium fluorescence; scaled to maximal ATP response, vehicle zero; activation, % at 3 µM; 360,000 tested, 0.48% active; AID 602248; in the data active means activation above about 15%;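 further: untransfected CHO-K1 host cells lacking M1 receptor as counterscreen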
# M1 PAM parental: nonselective activator or artifact in parental CHO-K1 calcium assay. ATP EC20, Fluo-8 calcium fluorescence; 0% at ATP EC20, 100% at ATP max. activation, % at 3 µM. 360,000 tested, 0.02% active. AID 602247;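 active means activation above the run cutoff, the mean activation of all test compounds plus 3 SD, cut at about 40% in these data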;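 further: peak over basal fluorescence ratio in a 140 s read after ATP addition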
# CHO-K1 Ca antag: nonselective inhibitor or artifact in parental CHO-K1 cells; inhibition, % at 3 µM; AID 602250; 360,000 tested, 0.6% active; ATP-induced calcium, Fluo-8 fluorescence;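 active means inhibition above a per-plate cutoff, the plate's mean sample inhibition plus 3 SD, cut at about 24% in these data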;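 further: 0% = DMSO plus EC80 ATP and 100% = DMSO alone without ATP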
# M1 antag: blocks human M1 muscarinic receptor; CHO-K1 hM1, Fluo-8 calcium fluorescence, ACh EC80 antagonist; P11229; 360,000 tested, 1.3% active; inhibition, % at 3 µM; AID 588852;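 active means percent inhibition above its own plate's cutoff, namely the mean of that plate's compound wells plus 3 SD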;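 further: peak over basal fluorescence ratio during 140 s after agonist addition; 0% = ACh EC80 plus DMSO and 100% = DMSO alone without agonist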
# Target sequence (P11229 whole entry, looked up): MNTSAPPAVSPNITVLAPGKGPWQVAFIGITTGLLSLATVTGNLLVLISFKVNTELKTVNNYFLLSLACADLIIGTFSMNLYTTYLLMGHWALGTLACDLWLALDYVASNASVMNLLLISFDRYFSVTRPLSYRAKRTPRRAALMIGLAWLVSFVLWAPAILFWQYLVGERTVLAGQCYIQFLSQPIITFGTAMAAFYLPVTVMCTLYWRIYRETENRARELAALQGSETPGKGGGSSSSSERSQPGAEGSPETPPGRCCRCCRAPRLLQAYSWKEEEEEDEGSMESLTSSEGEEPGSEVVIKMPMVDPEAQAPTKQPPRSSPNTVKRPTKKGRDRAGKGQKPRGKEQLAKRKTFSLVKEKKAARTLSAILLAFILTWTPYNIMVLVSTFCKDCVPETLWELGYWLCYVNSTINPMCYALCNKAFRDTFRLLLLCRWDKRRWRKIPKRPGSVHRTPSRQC
# CHRM1 PAM: positive allosteric modulators of human M1 muscarinic receptor; activation, % at 3 µM; AID 588819; P11229; CHO-K1 hM1, Fluo-8 calcium fluorescence, ACh EC20; 0% = ACh EC20, 100% = maximal ACh; 360,000 tested, 0.088% active; in the data active means activation above about 19%, passing the limit was not always enough
# CHRM1 agonist: human M1 muscarinic receptor agonism; activation, % at 3 µM; 360,000 tested, 0.33% active; CHO-K1 hM1, Fluo-8 calcium fluorescence, agonist mode; 0% DMSO, 100% acetylcholine EC100; P11229;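 active means activation above the run's mean compound activation plus 3 SD, cut at about 16% in these data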;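 further: peak over basal fluorescence ratio within a 140 s kinetic read after compound addition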
# The depositor's hits bear a star; . = no result given.
SMILES,M1 ag parental,M1 PAM parental,CHO-K1 Ca antag,M1 antag,CHRM1 PAM,CHRM1 agonist
Cc1ccc(C(C(=O)NCc2ccccc2)N(Cc2cccs2)C(=O)c2ccc3c(c2)OCCO3)cc1 (stereo not given),10,13,13,33*,-17,-2
COc1ccc(Br)c(C(=O)Nc2cccc(Cl)c2Cl)c1,0,-14,31*,12,-9,-8
COc1ccccc1OCCn1cc(C(=O)c2ccco2)c2ccccc21,20*,-7,-4,20,-6,4
CCN(CC)CCCNC(=S)N(CCO)Cc1cc2cc3c(cc2[nH]c1=O)OCCO3,0,-3,-8,-1,-6,-10
Cc1c(Br)c([N+](=O)[O-])nn1C(C)C(=O)N1CCc2ccccc2C1 (stereo not given),3,7,-6,73*,-23,-6
CC(=O)Nc1ccc(NC(=O)Nc2cccc(Cl)c2)cc1,2,7,-6,-12,10,-1
Cc1cc(C)n(CC(=O)NNC(=O)c2ccc(S(C)(=O)=O)cc2)n1,0,-6,1,-8,5,0
COc1cc(/C=C/C(=O)c2ccc3c(c2)OCO3)cc(Cl)c1O,23*,-5,17,35*,-19,47*
CS(=O)(=O)Nc1ccc(C2=NN(C(=O)c3ccco3)C(c3cccc(F)c3)C2)cc1 (stereo not given),16*,23,6,-1,12,-2
C[N+](C)(C)CCN(Cc1ccc(Cl)cc1)c1ccccn1,0,6,-3,26*,-8,19*
CCCc1ncc(C(O)c2cccc3ccccc23)n1C (stereo not given),2,25,-9,-12,-2,-4
S=C(NCCN(C1CCCCC1)C1CCCC1)Nc1cccc(Cl)c1,3,12,6,21,-12,-6
CC(C)(C)NC(=O)C1c2ccccc2OCC(=O)N1Cc1ccco1 (stereo not given),1,13,-5,.,.,.
CSCCC(NC(=O)c1ccc(Cl)c([N+](=O)[O-])c1)C(=O)N1CCN(C/C=C/c2ccccc2)CC1 (stereo not given),0,5,-11,2,-2,20*
COc1ccc(C(=O)c2sc(Nc3ccccc3)nc2N)cc1,2,32,-18,-17,12,2
Fc1ccccc1-c1csc(=Nc2cccnc2)n1CCCn1ccnc1,2,18,-4,30*,-27,-11
C=CC[n+]1c(/C=C2\C=Cc3cc(C)ccc3N2CC)ccc2ccccc21,16*,-7,38*,54*,-14,3
O=C(COc1ccc2ccccc2c1Br)Nc1ccncc1,15*,-12,11,30*,-6,5
COc1ccc(CCNC(=O)CNS(=O)(=O)c2ccc(Cl)cc2)cc1,8,-22,24*,1,-1,7
Cc1cc(O)c2c(c1)C(=O)[C@@]13Oc4c5c(c(O)c6c(O)cc(C)cc46)C(=O)C[C@H](O)[C@H]5[C@@H]1[C@@H](O)CC(=O)C3=C2O,0,2,-2,1,0,-2
COC(=O)c1sccc1NC(=S)N1CCCCC1,0,4,16,-11,7,-3
O=c1c2ccccc2nnn1Cc1ccccc1Cl,0,17,-6,-10,11,-5
CCc1ccc(C(=O)C[n+]2cccc3cc(OC)ccc32)cc1,0,8,3,59*,-29,-9
CCOC(=O)CC1C(=O)NCCN1c1nc2ccc(C)cn2c(=O)c1/C=C1\SC(=S)N(CC(C)C)C1=O (stereo not given),5,10,-7,2,-4,5
O=C(c1cc2nc(-c3ccccc3)cc(-c3ccccc3)n2n1)N1CCCC1,16*,18,2,11,-4,-7
SMILES,M1 ag parental,M1 PAM parental,CHO-K1 Ca antag,M1 antag,CHRM1 PAM,CHRM1 agonist
COC(=O)C[C@H]1C[C@@H]2c3cc(NC(=O)CN(C)C)ccc3O[C@@H]2[C@H](CO)O1,1,17,-11,-19,9,-1
CCN1C(=O)c2ccccc2S(=O)(=O)c2ccc(C(=O)NC(C)C)cc21,0,5,-10,-1,2,-9
CCN(CC)C(=O)C1=C(C)N(CCCOC)C(=O)C(CC(=O)NCCc2ccccn2)C1 (stereo not given),0,-12,30*,-7,5,-4
Cn1c(CC(=O)NN)c(Sc2ccccc2)c2ccccc21,1,17,-19,-17,7,-5
O=C(NCc1ccc(F)cc1)c1cc(C2CCCCN2C(=O)CCc2ccccc2)on1 (stereo not given),1,-9,4,-2,-5,-8
O=C(COc1ccc(S(=O)(=O)Nc2ccc(Cl)cc2)cc1)N1CCOCC1,10,6,0,6,-2,18*
O=C(CNS(=O)(=O)c1c(Cl)cccc1Cl)OCC(=O)N1CCN(c2ccccc2)CC1,1,-12,26*,13,-6,-7
O=C(CN1c2ccccc2S(=O)(=O)c2ccccc21)NCc1ccc(F)cc1,4,-14,0,7,-4,5
Cc1ccccc1-n1c(C)n[nH]c1=S,0,7,9,-12,2,-7
OC(COC(c1ccccc1)c1ccccc1)CN1CCN(c2cccc(Cl)c2)CC1 (stereo not given),1,11,-12,13,-21,-11
CC1(C(=O)NCc2ccccc2)CCC(=O)N1CCCn1ccnc1 (stereo not given),0,8,8,-3,1,-5
Cc1ccc(S(=O)(=O)N2CCN(C(=O)C(C)Cn3cncn3)CC2)cc1 (stereo not given),0,5,-14,-8,17,-1
Cc1cc(Cl)ccc1-c1nc(NC(C)C)nc2ccsc12,1,8,-4,-11,6,-6
CCOc1ccc2[nH]c(=O)c(C(c3nnnn3C3CCCCC3)N3CCN(CC)CC3)cc2c1 (stereo not given),3,20,-3,22*,-20,-6
COc1cc(/C=C2\SC(=S)N(NC(=O)c3ccc(O)cc3)C2=O)ccc1O,23*,-21,13,35,-13,37*
CN(Cc1ccc(Cl)cc1Cl)C(=O)CNC(=O)c1ccco1,3,7,2,-2,5,-3
CC1(C)CC(=O)C2=C(C1)NC(SCC(=O)Nc1ccccc1)=C(C#N)C21CCCCC1,0,19,-10,-19,2,-2
O=C(COC(=O)/C=C/c1cccc(Br)c1)Nc1ccc(Cl)cn1,0,7,-6,-3,1,-4
N#C/C(=C\c1ccccn1)c1nc2ccccc2s1,34*,-12,34*,26,-22,28*
Cn1c(=S)c2[nH]c(SCCN3CCCC3)nc2n(C)c1=O,0,13,-8,-22,21,-2
